Shown are actives, neighbours in structure and some others; about 3% of the full set was active somewhere.
PLK1 PBD inh: qHTS for Inhibitors of PLK1-PDB (polo-like kinase 1 - polo-box domain): Primary Screen; Serine/threonine-protein kinase PLK1 (Homo sapiens), P53350; Plk1 PBD binding of FITC phosphopeptide, fluorescence polarization; Potency, µM, usual class: inhibitors; hit rate 2.8% among 360,000; note: series mostly up to about 57 µM; nearly all actives have a fitted effect of over 65% in size
Target sequence (P53350 whole entry, looked up, the tested form may be a part): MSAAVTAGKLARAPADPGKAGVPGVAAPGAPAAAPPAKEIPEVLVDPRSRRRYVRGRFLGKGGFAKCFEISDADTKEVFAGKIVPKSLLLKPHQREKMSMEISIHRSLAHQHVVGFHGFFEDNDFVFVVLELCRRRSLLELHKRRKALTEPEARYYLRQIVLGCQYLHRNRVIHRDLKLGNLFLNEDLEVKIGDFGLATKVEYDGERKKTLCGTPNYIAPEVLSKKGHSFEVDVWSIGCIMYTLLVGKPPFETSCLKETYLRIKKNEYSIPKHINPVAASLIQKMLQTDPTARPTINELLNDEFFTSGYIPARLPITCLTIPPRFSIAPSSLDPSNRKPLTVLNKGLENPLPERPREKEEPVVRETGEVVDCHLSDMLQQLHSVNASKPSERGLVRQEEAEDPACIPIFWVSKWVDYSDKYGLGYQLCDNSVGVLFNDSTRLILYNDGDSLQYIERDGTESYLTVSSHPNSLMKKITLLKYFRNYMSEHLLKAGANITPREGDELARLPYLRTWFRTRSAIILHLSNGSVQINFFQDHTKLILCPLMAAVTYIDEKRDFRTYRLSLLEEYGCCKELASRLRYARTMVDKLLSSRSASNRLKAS
PTAP TSG101 blk: qHTS Assay for Iinhibitors of HIV-1 Budding by Blocking the Interaction of PTAP/TSG101; Fluorescence polarization, FITC-PTAP peptide / Tsg101 binding; Potency, µM (series often up to 115 µM), usual class: inhibitors; 340,000 tested, under 10 active; Tumor susceptibility gene 101 protein (Homo sapiens), Q99816; AID 493005, 2010; active = well fitted inhibition curve with a large enough effect in the main read-out, with a control signal flat, not every such curve was filed as active; inconclusive = small, poorly fitted or top-dose-only effect, or effect the other way, or a change in a side signal; inactive = no such curve, though single readings can be large or run the other way
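Steps: Tsg101 binding domain dispensed (10 uM final), compounds pinned in DMSO, FITC-labeled PTAP-motif peptide added (50 nM final); after 20 min binding at room temperature, polarization measured.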
GCN5L2 inh: qHTS Assay for Inhibitors of GCN5L2 | GCN5L2 HAT assay, ThioGlo1 CoA-SH fluorescence | hit rate 0.21% among 390,000 | Histone acetyltransferase KAT2A (Homo sapiens), Q92830 | Potency, µM (doses to about 58.9 µM), actives largely listed as inhibitors | AID 504327, 2011
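ThioGlo1-coupled HAT assay: 20nM GCN5L2, 70uM acetyl-CoA, 75uM H3(1-25) peptide, pH 7.5. Fluorescence read at 340/540nm at start and after 20 min at room temperature.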
VDR inhibitor: Inhibitors of the vitamin D receptor (VDR): qHTS; Potency, µM, usual class: inhibitors; Vitamin D3 receptor (Homo sapiens), P11473; hit rate 0.93% among 400,000; AID 504847, 2011; VDR-SRC2-3 peptide fluorescence polarization, 2 h
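Reagent solutions, kept cold and dark, are dispensed first; compounds are then pinned in at 23 nl, plates briefly spun, and incubated 2 h at ambient temperature. Inhibition of VDR–SRC2-3 peptide binding is read by fluorescence polarization.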
USP1 inh: Inhibitors of USP1/UAF1: Primary Screen; Ubiquitin carboxyl-terminal hydrolase 1 (Homo sapiens), O94782; recombinant USP1/UAF1, Ub-Rhodamine cleavage fluorescence; Potency, µM (titrated, usually from 57.1 µM), most hits filed as inhibitors; hit rate 0.23% among 390,000; AID 743255, 2014; note: nearly all actives have a fitted effect of over 60% in size
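USP1/UAF1 complex (1 nM) preincubated 15 min at room temperature with compound, then Ub-Rho substrate (150 nM final) added. Kinetic fluorescence at 480/540 nm over 6 reads at 60 s intervals; 50 mM HEPES pH 7.8, 0.5 mM EDTA, 0.1 mg/ml BSA, 1 mM TCEP, 0.01% Tween-20.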
VDR inh confirm: qHTS for Inhibitors of the vitamin D receptor (VDR): Hit Validation in Primary Screen. shares compounds with VDR inhibitor. VDR-coactivator inhibition assay, qHTS confirmation. Potency, µM, most hits filed as inhibitors. hit rate 89% among 840. AID 602199, 2012
VDR FP: qHTS for Inhibitors of the vitamin D receptor (VDR): Hit Validation using a Fluorescein Assay. VDR-coactivator binding, fluorescein fluorescence polarization. Potency, µM (series often up to 57.1 µM), actives largely listed as inhibitors. shares compounds with VDR inhibitor. hit rate 48% among 840. AID 602200, 2012
VDR bla: qHTS for Inhibitors of the vitamin D receptor (VDR): Hit Validation using a Beta-Lactamase Assay. VDR beta-lactamase reporter cells, FRET ratio; cells co-treated with VDR agonist LG190178. shares compounds with VDR inhibitor. Potency, µM (series often up to 46.1 µM), actives largely listed as inhibitors. hit rate 23% among 840
VDR viability: qHTS for Inhibitors of the vitamin D receptor (VDR): Hit Validation using a Cytotoxicity Assay; shares compounds with VDR inhibitor; cytotoxicity counter-screen, cell viability, qHTS; Potency, µM (highest dose often 48.3 µM), hits mostly cytotoxic; hit rate 18% among 840; AID 602204, 2012; note: nearly all actives have a fitted effect of over 75% in size
Large screens that a line does not name were inactive (follow-up assays come after a bar, where shown). Unless noted, calls come from the whole dose curve; as a rule, active = well fitted curve in the direction sought with a large enough effect; inconclusive = small, poorly fitted or top-dose-only effect, or another doubt; inactive = no such curve, though single readings can be large; an effect the other way counts as inactive or inconclusive.

CCNC(=O)Nc1cc(S(=O)(=O)Nc2ccc(OC)cc2)ccc1N1CCOCC1	none
Fc1ccc(N=C2NN=C(c3cc(F)ccc3F)CS2)cc1	PLK1 PBD inh inconclusive, VDR inhibitor 32µM, USP1 inh inconclusive | VDR inh confirm inconclusive | VDR FP inconclusive | VDR bla inactive | VDR viability inconclusive
CCS(=O)(=O)c1ncc(Cl)c(C(=O)N2CCN(c3cccc(Cl)c3)CC2)n1	VDR inhibitor 8.9µM, USP1 inh inconclusive (no result: PLK1 PBD inh, PTAP TSG101 blk) | VDR inh confirm 2.8 | VDR FP 2.8µM | VDR bla 2.9µM | VDR viability 9.5µM
CCOc1ccc(/C=C/C(=O)c2c(O)cc(C)oc2=O)cc1	VDR inhibitor inconclusive | VDR inh confirm 16 | VDR FP 25µM | VDR bla inconclusive | VDR viability 12µM
Cc1cc(O)c(C(=O)/C=C/c2ccc(C(C)C)cc2)c(=O)o1	VDR inhibitor inconclusive | VDR inh confirm 6.3 | VDR FP inconclusive | VDR bla inconclusive | VDR viability inactive
Cc1cccc(CNc2ccnc(-c3ccccc3Cl)n2)c1	none (no result: PLK1 PBD inh, PTAP TSG101 blk, USP1 inh)
COc1ccccc1C(NC(=O)C1CCN(CCOc2ccc(Cl)cc2Cl)CC1)c1ccccn1 (stereo unspecified)	none (no result: PTAP TSG101 blk, GCN5L2 inh, VDR inhibitor, USP1 inh)
Cc1noc(C)c1S(=O)(=O)NC(=O)C1(C)CCN1C(=O)c1ccccc1CCc1ccccc1 (stereo unspecified)	none (no result: PTAP TSG101 blk, GCN5L2 inh, VDR inhibitor, USP1 inh)
C[C@H](CCC(=O)NCC(=O)O)C1CC[C@H]2C3CC[C@@H]4C[C@H](O)CC[C@]4(C)C3C[C@H](O)[C@]12C (stereo partly specified)	none (no result: PLK1 PBD inh, PTAP TSG101 blk, USP1 inh)
CCCCn1c(N)c(N(C)C(=O)c2cc3c(F)cccc3s2)c(=O)[nH]c1=O	none
CCOC(=O)C1CCN(C(=O)c2nn(-c3ccc(OC)c(Cl)c3)c(=O)c3c2c2ccccc2n3C)CC1	none (no result: PLK1 PBD inh, PTAP TSG101 blk)
O=C1c2ccccc2CCC1CNCCc1ccc(O)cc1 (stereo unspecified)	VDR inhibitor 2.8µM (no result: PLK1 PBD inh, PTAP TSG101 blk, USP1 inh) | VDR inh confirm 14 | VDR FP 28µM | VDR bla inconclusive | VDR viability inconclusive
COc1cccc(/C=C/C(=O)c2cccc([N+](=O)[O-])c2)c1OC	PLK1 PBD inh inconclusive, VDR inhibitor 8.9µM | VDR inh confirm 3.8 | VDR FP 3.2µM | VDR bla inconclusive | VDR viability inconclusive
N#Cc1sc2nc(C3CC3)cc(-c3ccccc3)c2c1N	none
CCC1C(=O)N=C(SCC(=O)Nc2cccc3ccccc23)NC1=O (stereo unspecified)	none
COCCNC(=O)/C(C#N)=C/c1ccc(O)cc1	none
Cn1c(=O)c2c(nc(N3CCCCC3)n2CC(O)COc2ccccc2)n(C)c1=O (stereo unspecified)	none
COC(=O)c1sccc1S(=O)(=O)N(CC(=O)NCc1ccc(F)cc1)c1ccccc1	none (no result: PLK1 PBD inh, PTAP TSG101 blk)
CC(C)(C)C1C/C(=C/c2ccccn2)C(=O)/C(=C/c2ccccn2)C1 (stereo unspecified)	PLK1 PBD inh inconclusive, VDR inhibitor inconclusive | VDR inh confirm 2.5 | VDR FP 2µM | VDR bla 1µM | VDR viability 12µM
Cc1ccc(C(=O)C[n+]2ccc3ccccc3c2)cc1	none
C=C(C)[C@@H]1C2=CC(C(=O)OC)=C(C[C@@H](C(=C)C)[C@H]3O[C@H]3C3=C[C@H]1OC3=O)O2	VDR inhibitor 20µM (no result: PLK1 PBD inh, PTAP TSG101 blk, GCN5L2 inh, USP1 inh) | VDR inh confirm 7.1 | VDR FP 14µM | VDR bla inconclusive | VDR viability 17µM
COc1ccc(CNc2n[nH]c(-c3ccco3)n2)cc1OC	none (no result: PLK1 PBD inh, PTAP TSG101 blk)
COc1ccc(N2CC(O)=C(c3nc(-c4ccc(Br)cc4)cs3)C2=N)cc1	none
Fc1ccc(F)c(C2=NNC(=Nc3ccccc3F)SC2)c1	USP1 inh inconclusive
O=C(Nc1ccc(OC(F)F)cc1)c1nc(S(=O)(=O)Cc2ccccc2F)ncc1Cl	none (no result: PLK1 PBD inh, PTAP TSG101 blk, GCN5L2 inh, VDR inhibitor, USP1 inh) | VDR inh confirm 6.3 | VDR FP 4µM | VDR bla 16µM | VDR viability 17µM
COc1ccc(CCNc2nc3ccccc3n3cnnc23)cc1OC	none
CCS(=O)(=O)c1ccc2oc(Nc3ccc(C(C)C)cc3)nc2c1	PLK1 PBD inh 2.7µM, VDR inhibitor 40µM | VDR inh confirm 8.4 | VDR FP 4µM | VDR bla inactive | VDR viability inactive
CCS(=O)(=O)c1ccc2oc(Nc3cc(C)cc(C)c3)nc2c1	none
Cc1cc(C)c(C#N)c(=N)o1	PLK1 PBD inh 4.7µM, VDR inhibitor 45µM | VDR inh confirm inconclusive | VDR FP inconclusive | VDR bla inactive | VDR viability inactive
CC(C)N(CCC(=O)c1ccc2ccccc2c1)Cc1ccccc1	PLK1 PBD inh 3.4µM, GCN5L2 inh inconclusive, VDR inhibitor 5µM | VDR inh confirm 15 | VDR FP 7.1µM | VDR bla inconclusive | VDR viability inconclusive
O=S(=O)(c1ccc(N=C2NN=C(c3cc(F)ccc3F)CS2)cc1)N1CCOCC1	PLK1 PBD inh inconclusive, VDR inhibitor 1.6µM, USP1 inh inconclusive | VDR inh confirm 2.5 | VDR FP inconclusive | VDR bla inactive | VDR viability inconclusive
O=C1c2ccccc2CC[C@H]1CNCCc1ccc(O)cc1	VDR inhibitor 3.5µM (no result: PLK1 PBD inh, PTAP TSG101 blk, USP1 inh) | VDR inh confirm inconclusive | VDR FP inconclusive | VDR bla inactive | VDR viability inactive
O=C1/C(=C/c2ccccn2)COc2ccccc21	VDR inhibitor inconclusive | VDR inh confirm 13 | VDR FP 22µM | VDR bla inconclusive | VDR viability inactive
